Hits are enriched below; roughly 3.5% of the tested compounds scored in any of these assays.
Pf apPOL inh: Pf-apPOL DNA polymerase inhibition. Recombinant Pf-apPOL, molecular beacon fluorescence, 1.5 h. inhibition, % at 10 µM. 210,000 compounds, 0.25% hits. AID 1794808
mHTT-CaM PPI inh: mHTT-calmodulin interaction abrogation | 190,000 compounds, 3.6% hits | AlphaScreen His-mHTT/GST-CaM binding, luminescence | inhibition, % at 15 µM | AID 1671202 | P42858
Target sequence (P42858 whole entry, looked up, change not shown): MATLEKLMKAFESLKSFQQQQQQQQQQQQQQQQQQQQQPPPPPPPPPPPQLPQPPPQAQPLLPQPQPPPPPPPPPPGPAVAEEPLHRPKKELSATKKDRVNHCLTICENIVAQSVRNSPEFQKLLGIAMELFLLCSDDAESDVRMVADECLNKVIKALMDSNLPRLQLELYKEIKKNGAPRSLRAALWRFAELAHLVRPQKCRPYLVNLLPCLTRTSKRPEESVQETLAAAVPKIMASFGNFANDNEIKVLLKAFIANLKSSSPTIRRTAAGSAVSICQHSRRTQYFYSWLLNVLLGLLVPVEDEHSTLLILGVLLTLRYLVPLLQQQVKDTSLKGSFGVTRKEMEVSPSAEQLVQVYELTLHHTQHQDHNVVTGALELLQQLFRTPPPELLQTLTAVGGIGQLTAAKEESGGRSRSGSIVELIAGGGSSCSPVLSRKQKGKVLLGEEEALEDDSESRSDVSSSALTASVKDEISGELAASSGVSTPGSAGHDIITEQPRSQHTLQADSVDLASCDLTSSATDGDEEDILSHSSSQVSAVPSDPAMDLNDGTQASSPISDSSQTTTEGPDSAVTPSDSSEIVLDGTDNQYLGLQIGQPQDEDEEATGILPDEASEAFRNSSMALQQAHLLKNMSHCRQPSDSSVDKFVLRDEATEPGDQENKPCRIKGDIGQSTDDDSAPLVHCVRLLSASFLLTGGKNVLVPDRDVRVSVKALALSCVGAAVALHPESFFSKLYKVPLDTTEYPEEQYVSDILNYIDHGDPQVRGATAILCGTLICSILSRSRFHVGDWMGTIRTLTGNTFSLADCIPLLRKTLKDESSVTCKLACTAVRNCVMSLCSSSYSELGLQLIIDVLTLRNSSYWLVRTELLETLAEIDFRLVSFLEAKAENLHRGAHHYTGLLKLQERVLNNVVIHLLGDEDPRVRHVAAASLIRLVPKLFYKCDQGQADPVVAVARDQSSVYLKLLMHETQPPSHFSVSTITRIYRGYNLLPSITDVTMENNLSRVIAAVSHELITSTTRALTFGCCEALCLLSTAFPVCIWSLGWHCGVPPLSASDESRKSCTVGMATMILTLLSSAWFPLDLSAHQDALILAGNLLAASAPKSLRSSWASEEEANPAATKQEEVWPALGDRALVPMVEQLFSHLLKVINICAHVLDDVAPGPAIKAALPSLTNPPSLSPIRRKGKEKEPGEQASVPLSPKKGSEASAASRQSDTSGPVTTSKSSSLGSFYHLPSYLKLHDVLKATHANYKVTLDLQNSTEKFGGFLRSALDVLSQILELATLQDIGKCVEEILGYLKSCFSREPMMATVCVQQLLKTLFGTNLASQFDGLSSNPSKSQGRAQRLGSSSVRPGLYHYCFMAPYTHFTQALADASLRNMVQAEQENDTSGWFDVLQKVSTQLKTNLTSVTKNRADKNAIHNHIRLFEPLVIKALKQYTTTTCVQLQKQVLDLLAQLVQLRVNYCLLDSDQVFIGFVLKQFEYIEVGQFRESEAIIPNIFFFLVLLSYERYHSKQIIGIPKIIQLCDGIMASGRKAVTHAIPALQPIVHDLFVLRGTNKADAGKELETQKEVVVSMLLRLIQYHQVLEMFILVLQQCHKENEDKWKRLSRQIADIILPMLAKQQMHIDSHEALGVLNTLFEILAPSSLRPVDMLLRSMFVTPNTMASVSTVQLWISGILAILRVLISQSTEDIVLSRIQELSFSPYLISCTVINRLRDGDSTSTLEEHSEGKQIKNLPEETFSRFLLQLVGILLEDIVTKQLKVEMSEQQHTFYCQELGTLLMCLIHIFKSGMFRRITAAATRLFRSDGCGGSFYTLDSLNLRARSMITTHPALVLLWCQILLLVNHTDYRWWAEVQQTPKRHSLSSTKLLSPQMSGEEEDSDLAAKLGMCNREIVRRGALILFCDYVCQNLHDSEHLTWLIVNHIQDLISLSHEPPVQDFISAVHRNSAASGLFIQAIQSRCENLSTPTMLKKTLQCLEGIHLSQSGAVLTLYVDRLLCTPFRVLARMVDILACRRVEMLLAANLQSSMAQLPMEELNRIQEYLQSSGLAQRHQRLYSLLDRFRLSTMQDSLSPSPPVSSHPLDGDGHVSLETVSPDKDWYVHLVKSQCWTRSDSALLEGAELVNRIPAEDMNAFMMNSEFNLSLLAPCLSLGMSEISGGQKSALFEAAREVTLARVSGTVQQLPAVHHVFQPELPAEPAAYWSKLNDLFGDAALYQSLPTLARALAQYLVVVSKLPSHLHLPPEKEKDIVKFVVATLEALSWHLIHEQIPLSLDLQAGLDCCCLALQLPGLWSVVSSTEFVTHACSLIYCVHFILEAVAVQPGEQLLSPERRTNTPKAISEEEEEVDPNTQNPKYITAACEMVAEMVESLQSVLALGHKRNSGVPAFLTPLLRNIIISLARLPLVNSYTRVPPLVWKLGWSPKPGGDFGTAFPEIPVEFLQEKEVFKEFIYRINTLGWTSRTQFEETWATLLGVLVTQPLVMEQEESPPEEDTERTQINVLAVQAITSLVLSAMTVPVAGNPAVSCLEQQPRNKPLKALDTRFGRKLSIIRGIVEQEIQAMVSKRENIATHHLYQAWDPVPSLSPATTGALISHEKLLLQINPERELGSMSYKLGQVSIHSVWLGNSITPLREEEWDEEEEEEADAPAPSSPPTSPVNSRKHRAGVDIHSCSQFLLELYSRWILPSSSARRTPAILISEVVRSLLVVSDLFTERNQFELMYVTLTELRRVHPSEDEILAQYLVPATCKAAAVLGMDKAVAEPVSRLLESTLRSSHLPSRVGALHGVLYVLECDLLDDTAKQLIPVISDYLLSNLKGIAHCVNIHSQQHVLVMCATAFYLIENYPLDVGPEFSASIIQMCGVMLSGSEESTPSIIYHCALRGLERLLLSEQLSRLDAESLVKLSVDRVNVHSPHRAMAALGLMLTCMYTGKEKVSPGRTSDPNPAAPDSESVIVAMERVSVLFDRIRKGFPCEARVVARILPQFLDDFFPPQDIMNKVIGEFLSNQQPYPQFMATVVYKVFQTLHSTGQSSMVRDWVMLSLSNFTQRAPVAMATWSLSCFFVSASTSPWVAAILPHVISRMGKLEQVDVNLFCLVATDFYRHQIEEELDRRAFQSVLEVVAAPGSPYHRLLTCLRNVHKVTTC
A number is an active result; . = inactive; / = no result shown; ! = a repeat was not active. Rule as the data show it: active = inhibition above about 50%; inactive = the rest.

SMILES	Pf apPOL inh	mHTT-CaM PPI inh
C=CCn1c(SCC(=O)c2ccc(F)cc2)nnc1-c1cccs1	.	.
Cc1ccnc(SCc2cc(=O)c(OC(=O)Cc3ccc([N+](=O)[O-])cc3)co2)n1	.	88
Cc1ccc(S(=O)(=O)N2CCN(c3cc(Cl)ccc3C)C(=O)C2C)cc1 (stereo unspecified)	.	.
Oc1c(Cl)cc(Cl)cc1C=NN=Cc1cc(Cl)cc(Cl)c1O	.	/
O=[N+]([O-])c1cc(Cl)ccc1Sc1ccccc1	.	/
Oc1c(C=NCc2ccccc2)[nH]c2ccc(Br)c(Cl)c12	.	.
N#CC1=C(N)Oc2c(C=Nc3ccccc3)ccc(O)c2C1c1ccc([N+](=O)[O-])cc1 (stereo unspecified)	.	.
COc1ccc(C2=NN(C(=O)CN3CCC(C)CC3)C(c3ccccc3C)C2)cc1 (stereo unspecified)	.	.
COc1ccccc1-c1cc(C(=O)NCc2ccccn2)n(C)n1	.	99.9
COc1ccc(Cl)cc1Nc1ncnc2sc3c(c12)CCC(C)C3 (stereo unspecified)	.	.
O=C1OCCN1C(=O)[C@H]1[C@H](c2ccc(Cl)cc2)C(c2ccc(F)cc2)=NN1c1ccc(Br)cc1	.	79
CCN(CC)c1cc(CNC(=O)Nc2ccccc2OC)ccn1	.	.
Cc1ccc(/C=C2\N=C(c3cccc(F)c3)OC2=O)cc1	63	.
Cc1ccccc1-n1nc2c(c1NC(=O)c1ccccc1[N+](=O)[O-])CSC2	.	.
COc1ccc(C2CC(=O)C3=C(C2)Nc2ccccc2NC3c2ccccc2Br)cc1 (stereo unspecified)	.	.
N#Cc1ccccc1Nc1sc(C(=O)c2ccccc2)c(N)c1C(N)=O	.	.
COc1ccc(C2=NN(C(C)=O)C(c3ccc(Cl)cc3)C2)cc1 (stereo unspecified)	.	/
C=CCn1c(N=Cc2ccc(N(C)C)cc2)nc2ccccc21	.	71.0
CC1CN=C2C=C(N3CCN(C(=O)c4ccco4)CC3)N=CN21 (stereo unspecified)	.	.
O=C(CSc1ccc(F)cc1)N(Cc1ccccn1)Cc1ccco1	.	.
CCCCCCC(=O)N1C/C=C\C(c2ccc(OC)cc2)N(Cc2ccc(F)cc2)C(=O)C1 (stereo unspecified)	.	62
O=C(c1ccc(F)c(F)c1)N1CCC(CCOc2ccccc2F)CC1	.	.
CCCN1C(=O)C(C)(C(=O)NC2CCCCCC2)Oc2cccnc21 (stereo unspecified)	.	.
CCOc1ccc(S(=O)(=O)N=C2C=C(Nc3ccccc3)C(=O)c3ccccc32)cc1	.	90.0
Cc1cc(C)c(C#N)c(SCc2[nH]nc3c2C(c2ccccc2[N+](=O)[O-])C(C#N)=C(N)O3)n1 (stereo unspecified)	.	.
SMILES	Pf apPOL inh	mHTT-CaM PPI inh
O=C1OCCN1C(=O)[C@H]1[C@H](c2ccc(F)cc2)C(c2ccccc2)=NN1c1ccccc1	.	.
Cc1cc(C)cc(NC(=O)Cn2[nH]c3c(cnc4ccc(F)cc43)c2=O)c1	.	.
O=c1c2c3c(sc2nc2c4ccccc4c(NCC4CCCO4)nn12)CCCC3 (stereo unspecified)	.	65
COc1ccc(-n2cc(C(=O)N3CCN(c4ccc(F)cc4)CC3)c3ccccc3c2=O)cc1	.	78.0
CC(C)NC(=O)c1cc2cn(C3CCCC3)cc2s1	.	.
Cc1ccccc1CNc1ccc2cn[nH]c2c1	.	62
CC(=O)c1cccc(Nc2nc(-c3ccc(Cl)cc3)cs2)c1	.	.
O=S(=O)(c1cccs1)n1nnc2ccccc21	.	84.0!
CC1=NN(c2cccc(C(=O)O)c2)C(=O)/C1=C/c1ccc(-c2ccc(Br)cc2)o1	.	61.0
CCC(=O)Nc1ccc(C2(C(=O)N3CCCCCC3)CCC2)cc1	.	.
Cc1nc2c(C(=O)NCc3ccccn3)cnn2c(C)c1Cc1cccc(Cl)c1	.	72
O=S(=O)(O)c1cccc2cccnc12	.	.
CN(C)c1ccc(-n2cccc2/C=C2\SC(=Nc3ccc(F)cc3)NC2=O)cc1	.	.
O=C1c2sc3nnc(-c4ccccc4)c(=O)n3c2C(=O)N1c1cccc(Cl)c1Cl	.	.
O=C(Nc1ccc(C(F)(F)F)cc1)O[C@@H]1C[C@H]2C[C@@H]1[C@H]1CCCCN1C2	.	73
O=C(NN1C(=O)C2C3C=CC(C4CC34)C2C1=O)c1ccncc1 (stereo unspecified)	.	.
COc1ccc(OC)c(C2C(C#N)=C(N)Oc3c2oc(CO)cc3=O)c1 (stereo unspecified)	.	.
COc1ccc(-n2ccnc2SCC(=O)Nc2cccc(C(F)(F)F)c2)cc1	.	.
Cc1ccccc1-n1nc2c(c1NC(=O)c1ccc(Cl)cc1)CSC2	.	71
Cc1ccc(C2=NN(CCC(=O)NCCN(CC(C)C)CC(C)C)C(=O)CC2)cc1	.	.
O=C(NC(Nc1cccc(C(F)(F)F)c1)C(=O)c1ccccc1)c1cccs1 (stereo unspecified)	.	83.0
CN1CCC(NC(=O)C2CC(=O)N(Cc3ccc(F)cc3)C2)CC1 (stereo unspecified)	.	.
CC12CC3CC(C)(C1)CC(c1ccc(O)cc1)(C3)C2	.	65
CCc1nc(C2CCCN(C(=O)CCc3c[nH]c4ccccc34)C2)n[nH]1 (stereo unspecified)	.	.
Cc1nc(OCC(=O)Nc2ccc(Cl)c(C(F)(F)F)c2)c2ccccc2n1	.	.
COC(=O)CCN1C(=O)C(=Cc2ccc3c(c2)OCO3)SC1=S	.	.

High-throughput results deposited in PubChem BioAssay by University of Kansas High Throughput Screening Laboratory.
